Bioassay records as filed in PubChem.
The list is not random: actives were taken first. Their share in the collection is about 3.9%.
TWEAK-Fn14 inh: inhibitors of TWEAK-Fn14 signaling, primary screen, luciferase reporter cells, uHTS | TWEAK-stimulated Fn14 reporter cells, luciferase luminescence, 8 h | inhibition, % at 10 µM | 360,000 tested, 2% active | AID 1159606, 2016; in the data active = inhibition above about 50%
C8 TRAIL sens: viability loss with TRAIL in NB7+C8 cells, primary screen, TRAIL sensitizer project, cell-based, ATPlite luminescence. 360,000 tested, 1% active. inhibition (viability loss, TRAIL sensitization), % at 10 µM;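 active = compounds causing at least 50% loss of cell viability in the single-dose screen, relative to plate controls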
TROY NFkB inh: inhibitors of TROY-driven NF-kB signaling, primary screen, Q293 LMP1-TROYcd cells, NF-kB luciferase, uHTS; Q293 LMP1-TROYcd NF-kB luciferase reporter, 4 h; 360,000 tested, 0.98% active; inhibition, % at 10 µM; AID 1347056, 2019;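 active = compounds whose plate-normalised and pattern-corrected inhibition of the luciferase reporter signal at the single screening dose is 50% or more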
HSP90 refold inh: HSP90 inhibitors, primary screen, cell lysate, luminescence | 290,000 tested, 0.91% active | Rabbit reticulocyte lysate, luciferase refolding luminescence, 3 h | Heat shock protein HSP 90 (rabbit reticulocyte lysate; luciferase refolding) | AID 1789, 2009 | inhibition, % at 5.6 µM;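 active = inhibition above the screen-wide mean plus 3 SD, computed separately per campaign, cut at about 16% in these data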;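 also: 0% = DMSO wells and 100% = 60 µM geldanamycin wells; inhibitors lower the luminescence because luciferase stays unfolded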
aSyn UTR inh: MLPCN primary screen, SNCA 5' untranslated region. alpha-synuclein 5'UTR reporter, inhibitor activity. inhibition, % (tested at 7.5 µM). 300,000 tested, 0.82% active. AID 1813, 2009; in the data active = inhibition above about 60%;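 also: H4 neuroglioblastoma cells stably carrying SNCA 5'UTR luciferase fusion; 0% = DMSO wells and 100% = positive control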
HIF-2a block: HIF-2a reporter inhibitors, primary screen, luminescence, 786-0 RCC cells | 360,000 tested, 0.72% active | 786-0 RCC cells HIF-2a reporter, luciferase luminescence, overnight | AID 624352, 2012 | inhibition, % at 18.8 µM;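 active = inhibition of the luminescence signal of 40% or more relative to plate controls, in a single-dose primary screen at 18.75 µM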
HSP90 confirm: HSP90 inhibitors, confirmation, cell lysate, luminescence. inhibition, % at 5.9 µM. AID 1846, 2009. 2,300 tested, 64% active. shares compounds with HSP90 refold inh. rabbit reticulocyte lysate, luciferase refolding luminescence, 3 h; in the data active = inhibition above about 18%;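 also: 0% = vehicle wells and 100% = reference inhibitor wells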
FLuc counter: firefly luciferase inhibitors, HSP90 counter-screen, confirmation, artefact control for HSP90 inhibitor project, biochemical, luminescence, triplicate; shares compounds with HSP90 refold inh; 2,300 tested, 48% active; inhibition, % at 5.9 µM; purified native firefly luciferase;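 active = inhibition above the mean inhibition of all tested sample wells plus 3 SD, cut at about 10% in these data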;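 also: 0% = DMSO with luciferase and 100% = wells lacking luciferase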
An asterisk follows results filed as active; · = no result given.

SMILES	TWEAK-Fn14 inh	C8 TRAIL sens	TROY NFkB inh	HSP90 refold inh	aSyn UTR inh	HIF-2a block	HSP90 confirm	FLuc counter
COc1nc(C)ccc1-c1noc(-c2ccco2)n1	42	23	-7	19*	-124	-165	33*	24*
COc1ccc(Br)cc1/C=C/C(=O)Nc1ccc2ccccc2c1	-13	-11	-48	3	-91	-90	·	·
O=C(Nc1ccc2c(c1)CCC2)C1CCN(c2c3c(nc4ncnn24)CCC3)CC1	35	43	35	2	46	15	·	·
N#Cc1cccc2c1-c1ccccc1/C2=N/NC(N)=O	-21	11	-24	-1	15	30	·	·
Oc1c(Br)cc(Br)cc1CNn1cnnc1	6	10	-7	67*	8	22	-3	-5
Cc1ccc(-c2nc(-c3ccncc3)no2)cc1C	49	27	18	21*	-54	-170	29*	25*
N#Cc1c(N)[nH]c(C(=O)c2ccccc2)c1-c1ccccc1Br	19	-5	13	·	·	-17	·	·
CCCCOC(=O)Cn1c(=O)n(CC(=O)OCCCC)c2ccccc21	-12	-2	3	-1	1	17	·	·
COc1ccc(C2N=C(N)N=C(N)N2c2ccc(C)cc2)cc1 (configuration not stated)	-1	-10	5	0	-3	-6	·	·
Cc1cc(NS(=O)(=O)c2ccc(Nc3nc(-c4sc(NC(=O)c5ccccc5)nc4C)cs3)cc2)no1	·	·	·	33*	-36	·	14	-8
COC(=O)c1cn[nH]c1NC(=S)Nc1ccc(C)cc1Cl	66*	7	73*	36*	-127	-254	41*	41*
O=C(O)c1ccc(N/N=C/c2cn(Cc3ccc(F)cc3)c3ccccc23)cc1	52*	-7	33	40*	-69	-157	39*	25*
Cc1ccc(S(=O)(=O)N2CCC(c3nc4c(nnn4Cc4ccccc4)c(=O)[nH]3)CC2)cc1	-5	21	3	-1	20	37	·	·
CCCCOCCCNC(=O)C[C@@H]1C[C@@]2(C(=O)OCC)CCC=C2N(Cc2ccc3c(c2)OCO3)C1=O	16	-4	2	·	·	5	·	·
Cc1nn(-c2ccccc2)c(Cl)c1/C=N/NC(=O)c1[nH]ncc1Br	53*	73*	28	33*	-67	-150	46*	39*
C=CCn1c2ccccc2c(=O)c2cc(C#CC3(O)CCCCC3)ccc21	2	81*	70*	19*	-170	-209	27*	5
Cc1ccccc1OCC(=O)N(CC(C)C)c1c(N)n(CC(C)C)c(=O)[nH]c1=O	-2	-12	-15	45*	23	3	-2	-2
CS(=O)(=O)N(CC(=O)O)c1ccc(Oc2ccccc2)cc1	1	5	-13	17*	4	16	3	-3
O=C(O)c1ccc2nc(-c3ccccc3)c(-c3ccccc3)nc2c1	41	10	-10	42*	-93	-16	51*	37*
CC(=O)Nc1c(C)ccc2nsnc12	-3	-1	-11	5	3	19	·	·
CC(CSC(=O)c1ccccc1)C(=O)N1c2ccccc2CC1C(=O)O (configuration not stated)	-2	-2	-9	·	·	-51	·	·
O=C(O)c1ccc(Oc2c(C(F)(F)F)oc3cc(O)ccc3c2=O)cc1	11	15	-11	31*	-12	15	1	-3
CCc1cc(C(=O)Nc2ncccc2O)sc1C	45	30	28	43*	-27	-45	53*	43*
O=C(c1cccs1)c1ccc(-c2cccs2)s1	61*	51*	-6	29*	15	-20	61*	53*
Cc1noc(C)c1NC(=O)Nc1ccc2c(c1)C(=O)N([C@H](C)CO)C[C@H](C)[C@@H](CN(C)C(=O)Nc1ccc3c(c1)OCO3)O2	14	-4	-3	·	·	11	·	·
O=C1CN(C(=O)CN2CCN(S(=O)(=O)c3ccccc3F)CC2)c2ccccc2N1	6	-22	-16	·	·	6	·	·
